# How the values were obtained:
# Settings in all cases: concentration: 1 μM, replicates: in singlicate; n = 1
# BRSK2 = tested on: BRSK2
# BTK = tested on: BTK
# BUB1 = tested on: BUB1
# CAMK1B = tested on: CAMK1B
# CAMK1D = tested on: CAMK1D
# CAMK1G = tested on: CAMK1G
# CAMK1 = tested on: CAMK1
# CAMK2A = tested on: CAMK2A
# CAMK2B = tested on: CAMK2B
# CAMK2D = tested on: CAMK2D
# CAMK2G = tested on: CAMK2G
# CAMK4 = tested on: CAMK4
# CAMKK1 = tested on: CAMKK1
# CAMKK2 = tested on: CAMKK2
# CASK = tested on: CASK
# CDC2L1 = tested on: T1, CDC2L1
# T1 construct: gene CDK11B
# CDC2L2 = tested on: CDC2L2
# CDC2L5 = tested on: T2, CDC2L5
# T2 construct: gene CDK13
# CDK11 = tested on: T3, CDK11
# T3 construct: gene CDK19
# CDK2 = tested on: CDK2
# 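Note: KINOMEscan kinase panel screen.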
Structure (SMILES),%Inh (BRSK2) [%],%Inh (BTK) [%],%Inh (BUB1) [%],%Inh (CAMK1B) [%],%Inh (CAMK1D) [%],%Inh (CAMK1G) [%],%Inh (CAMK1) [%],%Inh (CAMK2A) [%],%Inh (CAMK2B) [%],%Inh (CAMK2D) [%],%Inh (CAMK2G) [%],%Inh (CAMK4) [%],%Inh (CAMKK1) [%],%Inh (CAMKK2) [%],%Inh (CASK) [%],%Inh (CDC2L1) [%],%Inh (CDC2L2) [%],%Inh (CDC2L5) [%],%Inh (CDK11) [%],%Inh (CDK2) [%]
Nc1n[nH]c2ncc(-c3ccccc3)cc12 [SB-517081],0,0,34,58,40,17,18,0,0,11,11,0,0,0,24,0,5,0,0,0
CCC(=O)c1c(-c2ccccc2)c2cc(Cl)ccc2c(=O)n1Cc1cc(S(C)(=O)=O)n(CC(N)=O)n1,0,0,0,0,21,0,3,0,0,0,0,0,0,0,0,0,6,0,0,0
O=C(NCc1cccs1)c1cc(C(=O)c2c(Cl)cccc2Cl)c[nH]1 [GW823670],0,0,0,0,0,0,0,0,0,0,0,15,0,0,5,0,0,0,14,0
Nc1ncnc2c1ncn2-c1cccc(F)c1 [SKF-97560],5,22,39,0,0,0,0,0,3,0,0,0,0,0,47,1,15,23,0,0
COc1ccc(-n2cnc3c(N)ncnc32)cc1 [SKF-97236],14,8,4,25,10,0,5,0,0,0,6,12,0,0,0,0,0,4,0,19
COc1cc(Nc2nccc(N3CCC(NC(=O)C(C)c4ccc(Cl)cc4)C3)n2)cc(OC)c1OC (centres unmarked) [GSK1379757],0,0,48,0,9,0,22,0,0,0,21,0,0,1,0,0,13,0,3,0
COC(=O)c1c(-c2ccccc2)c2cc(Br)ccc2c(=O)n1Cc1ccc(NC(=O)CCC(=O)O)cc1,0,38,20,38,12,9,12,0,0,3,8,0,0,0,0,16,0,13,7,4
Nc1nc(N)c2nc(-c3ccccc3)[nH]c2n1 [SKF-12778],0,0,23,18,0,0,0,0,0,0,4,0,6,0,0,0,0,5,0,0
Nc1nc(-c2ccccc2F)c(-c2ccnc3ccccc23)s1 [GW560459],4,0,61,0,0,0,6,0,0,0,10,0,10,4,0,0,8,0,0,0
COc1cc(OC)cc(-c2cc3cnc(N)nc3nc2NC(=O)NC(C)(C)C)c1,6,0,0,0,0,0,0,0,0,4,23,0,16,29,0,2,0,0,0,0
Cc1nc(N(C)[C@H]2CN(C(=O)CC#N)CC[C@H]2C)c2cc[nH]c2n1,0,0,0,0,15,1,22,0,5,0,12,6,7,4,15,0,0,0,0,0
COc1cccc(-n2cnc3c(N)ncnc32)c1 [SKF-97416],6,0,57,20,11,0,16,0,0,12,8,4,4,6,20,0,2,36,1,4
Nc1ncnc2c1ncn2-c1cccc2ccccc12 [SKF-97184],22,0,37,27,10,8,20,0,0,0,0,38,0,0,22,0,11,26,23,0
Nc1ncnc2c1ncn2-c1ccc(Cl)cc1 [AH2635],9,0,25,3,4,0,5,0,0,0,13,0,0,10,0,0,28,0,0,0
COc1cc2ncn(-c3cc(OCc4ccc(S(C)(=O)=O)cc4)c(C(N)=O)s3)c2cc1OC [GW869979],0,0,28,0,0,0,0,3,6,0,0,0,0,0,37,0,14,31,0,0
COc1cccc(C2=C(Nc3cccc(C(=O)O)c3)C(=O)NC2=O)c1 [SB-390770],17,0,8,30,0,33,3,22,33,0,14,0,1,14,13,0,0,0,0,15
CN1C(=O)C(Nc2ccccc2)=C(c2ccccc2)C1=O [SB-300079],0,0,32,0,0,0,0,0,0,0,0,0,0,0,0,0,0,0,0,0
O=c1cc(N2CCOCC2)nc2n(Cc3ccc(F)c(Cl)c3)ccn12 [GSK2297099],0,0,0,32,9,11,17,0,0,23,28,0,28,24,2,3,28,0,0,0
Cn1c(=O)c(F)c(Nc2ccc(I)cc2F)c2c(=O)n(OC[C@H](O)CO)cnc21,15,0,0,0,8,0,0,4,12,9,34,22,24,33,0,14,15,13,0,0
Nc1nccc2scc(-c3ccc4c(c3)CCN4C(=O)Cc3ccccc3)c12 [GSK2576924],0,0,0,33,10,0,9,10,2,4,0,3,0,7,15,8,16,0,57,0
COc1ccc(-c2coc3ccc(-c4nnc(SCc5cccc(C#N)c5)o4)cc23)cc1,10,0,0,6,23,8,26,0,0,7,0,0,0,0,8,0,10,0,0,6
OCCCNc1nccc(-c2c(-c3cccc(C(F)(F)F)c3)nn3cc(C(F)(F)F)ccc23)n1 [GW630813],0,0,42,0,14,1,11,0,0,22,17,0,5,12,2,0,9,0,2,25

Structure (SMILES),%Inh (BRSK2) [%],%Inh (BTK) [%],%Inh (BUB1) [%],%Inh (CAMK1B) [%],%Inh (CAMK1D) [%],%Inh (CAMK1G) [%],%Inh (CAMK1) [%],%Inh (CAMK2A) [%],%Inh (CAMK2B) [%],%Inh (CAMK2D) [%],%Inh (CAMK2G) [%],%Inh (CAMK4) [%],%Inh (CAMKK1) [%],%Inh (CAMKK2) [%],%Inh (CASK) [%],%Inh (CDC2L1) [%],%Inh (CDC2L2) [%],%Inh (CDC2L5) [%],%Inh (CDK11) [%],%Inh (CDK2) [%]
Cc1nnc(-c2ccc(C)c(-c3ccc(C(=O)O)cc3)c2)o1 [GW608005],8,0,17,8,4,0,2,0,0,0,3,0,7,0,1,0,0,0,0,0
CCC(=O)c1c(-c2ccccc2)c2cc(Cl)ccc2c(=O)n1Cc1ccc(C(=O)O)cc1,0,0,0,0,0,0,0,0,0,0,0,0,0,0,0,0,0,0,0,0
COc1ccc(CNC(=O)NC2CCN(c3ccnc(Nc4ccc(F)cc4)n3)C2)cc1 (centres unmarked) [GSK1379706],3,18,50,0,4,8,5,0,0,18,38,0,17,26,19,2,0,0,22,3
Cl.NS(=O)(=O)c1cccc(Nc2cc(-c3ccc(F)cc3)n[nH]2)c1 [GW824645],0,0,36,0,0,0,0,0,0,0,0,2,0,0,20,0,0,0,3,5
Cc1nn2c(=O)cc(N3CCOCC3)nc2n1Cc1cccc(Cl)c1Cl [GSK2342769],0,0,12,28,8,8,9,0,0,1,10,25,2,9,0,0,6,0,16,0
O=C(Nc1n[nH]c2nc(-c3ccccc3)c(Br)cc12)C1CC1 [SB-708998],32,0,11,26,4,0,4,0,0,4,4,0,0,0,0,0,0,0,0,0
CC(C)(C)c1ccc(C(=O)Nc2cn3cc(-c4ccccc4)ccc3n2)cc1,0,0,0,6,0,0,0,0,0,0,0,14,0,0,1,0,11,0,0,0
COc1cccc(C2=C(N(C)c3ccccc3)C(=O)NC2=O)c1 [SB-334865],0,0,53,8,12,0,4,0,0,17,9,0,0,0,30,43,27,0,0,3
Cc1cccc(-c2nc(Nc3ccc4c(cnn4C)c3)c3ccccc3n2)n1 [GW876731],2,0,34,0,0,0,10,0,8,2,0,0,2,0,0,0,6,0,10,6
CCn1c(-c2ccoc2)nc2cnccc21 [SB-733887],0,0,59,0,8,0,2,0,0,0,6,0,4,4,3,0,6,0,0,4
Fc1cccc(CSc2nnc(-c3ccc4c(c3)CCO4)o2)c1,0,33,25,0,0,2,6,16,24,0,20,0,9,6,0,0,0,17,0,8
Cc1cccc(-c2cc(-c3c[nH]nc3-c3ccccn3)ccn2)c1 [GW679395],0,0,28,5,10,0,7,0,0,5,21,0,9,7,24,0,0,0,9,0
COc1cc2ncn(-c3cc(OCCCc4ccccc4)c(C(N)=O)s3)c2cc1OC [GSK205189],3,0,20,0,16,24,14,0,0,16,29,0,3,17,52,0,3,0,0,0
CCS(=O)c1ccc(-c2coc3ccc(-c4nnc(C)o4)cc23)cc1 (centres unmarked),11,18,0,5,23,2,20,0,3,0,0,0,0,0,0,0,0,14,0,0
COc1cc(Nc2ccnc3ccc(C(F)(F)F)cc23)cc(OC)c1OC [GW577382],10,35,23,38,14,1,17,0,0,5,12,10,15,0,25,0,17,0,19,4
COc1cc2nccc(Nc3ccc(OCc4ccc(NC(C)=O)cc4)cc3)c2cc1OC.Cl [GW440135],0,0,46,31,8,0,5,0,0,4,9,0,11,1,0,0,0,0,34,0
CCC(=O)c1c(-c2ccccc2)c2cc(Cl)ccc2c(=O)n1Cc1cc(S(C)(=O)=O)n(CCC(C)(C)O)n1,0,23,14,0,0,33,7,15,0,24,18,19,18,28,0,9,13,23,14,0
FC(F)(F)c1ccc(-c2ncn(CCCN3CCOCC3)c2-c2ccncc2)cc1 [SB-217780],7,0,0,35,23,3,0,0,0,3,21,14,11,18,0,0,14,15,0,0
O=C(Nc1ccc2c(c1)OCO2)NC1CCN(c2ccnc(NCc3ccc(F)cc3)n2)CC1 [GSK1379859],0,0,7,0,16,0,16,0,0,7,22,0,0,25,0,0,6,0,53,0
COc1cc2ncn(-c3cc(OCc4ccncc4Br)c(C(N)=O)s3)c2cc1OC [GW854278],20,0,0,0,0,7,0,37,46,17,11,0,15,17,34,5,10,5,11,1
C[C@@H]1CC[C@H](C(=O)NC2CCCCC2)CN1c1cc(-c2ccc3c(N)n[nH]c3c2)nc(N)n1 [GSK2291363],10,0,48,2,29,22,35,4,16,18,38,0,24,37,18,0,23,0,7,1
